The list is not random: actives were taken first. Their share in the collection is about 3.4%.
MITF primary: human MITF inhibition, primary screen; O75030; AlphaScreen MITF homodimerization, bead proximity signal; inhibition, % at 2.6 µM; actives 0.91% (n = 650,000); AID 1259374; in the data active means inhibition above about 50%;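 further: 0% = vehicle wells with protein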
Target sequence (O75030 whole entry, looked up): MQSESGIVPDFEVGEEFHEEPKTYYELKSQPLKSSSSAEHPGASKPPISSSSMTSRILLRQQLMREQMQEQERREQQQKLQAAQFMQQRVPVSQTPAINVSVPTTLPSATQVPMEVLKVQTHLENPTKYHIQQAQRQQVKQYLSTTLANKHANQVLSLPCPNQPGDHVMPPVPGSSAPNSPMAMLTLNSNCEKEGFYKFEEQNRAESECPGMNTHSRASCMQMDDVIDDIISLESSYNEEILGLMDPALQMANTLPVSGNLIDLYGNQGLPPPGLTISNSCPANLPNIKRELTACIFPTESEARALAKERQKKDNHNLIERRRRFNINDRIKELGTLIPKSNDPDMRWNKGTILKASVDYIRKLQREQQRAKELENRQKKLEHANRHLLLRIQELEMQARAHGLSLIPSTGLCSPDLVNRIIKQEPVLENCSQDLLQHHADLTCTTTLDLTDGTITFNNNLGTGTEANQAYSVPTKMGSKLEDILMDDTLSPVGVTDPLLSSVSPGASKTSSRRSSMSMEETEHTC
GPR151 ag: activators of human GPR151; Q8TDV0; PathHunter beta-arrestin GPR151 cells, luminescence; activation, % at 11.2 µM; actives 1% (n = 650,000); AID 1508602; in the data active means activation above about 4.9%;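 further: 0% = median of compound wells and 100% = cells with positive control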
FBW7 activator: activators of human E3 ligase FBW7. normalized activity (activation), % at 26.1 µM. AlphaScreen FBW7–phospho-cyclin E peptide binding, activator screen. Q969H0. actives 0.13% (n = 650,000); in the data active means normalized activity above about 1.9%;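 further: purified mutant Fbw7 with reduced substrate affinity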
TEAD-YAP block: TEAD-YAP interaction inhibition; actives 1.4% (n = 640,000); inhibition, % at 9.12 µM; HEK-TIYL cells, TEAD-Gal4/YAP UAS-luciferase luminescence; in the data active means inhibition above about 32%;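 further: 0% = median of test compound wells and 100% = reference inhibitor wells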
GPR151 confirm: human GPR151 activation, confirmation screen | shares compounds with GPR151 ag | GPR151 PathHunter beta-arrestin cells, luminescence, 90 min; % of EA-reagent control over plate median | activation, % at 11.2 µM | 6,700 tested, under 10 active | AID 1508609;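 active means mean percent activation across replicates above the confirmation screen cutoff of 4.91%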
GPR119 ag: GPR119 activation, counter-screen for GPR151 activators; shares compounds with GPR151 ag; GPR119 PathHunter beta-arrestin cells, luminescence, 90 min; 0 = compound-well median, 100 = enzyme-acceptor control; activation, % at 11.2 µM; actives 0.3% (n = 6,700);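 active means mean percent activation in the counterscreen above 29.09%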;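 further: counterscreen on off-target GPR119 to flag nonselective hits from the GPR151 activator screen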
An asterisk follows results filed as active; . = no result given.

SMILES | MITF primary | GPR151 ag | FBW7 activator | TEAD-YAP block | GPR151 confirm | GPR119 ag
Cc1nnc(SCC(=O)N2CCCC2)n(N)c1=O | 13 | 5.5* | 1 | 5 | 0 | 12
CCOc1ccc(CC(=O)NCCc2c(C)[nH]c3c(C)ccc(F)c23)cc1OCC | 2 | 6.5* | 0 | -3 | -1 | -12
COc1ccc(CCNc2cc(N3CCCC3)ccc2[N+](=O)[O-])cc1OC | 3 | -1 | 0 | -5 | . | .
Cn1nnnc1SCC(=O)c1ccc(C2CCCCC2)cc1 | -6 | -2 | 0 | -36 | . | .
CCOc1ccccc1CN1CCN(Cc2cccc(F)c2)CC1CCO (stereo not given) | -11 | 5.4* | 0 | -9 | -1 | -13
NCc1nc2ccncc2[nH]1 | -14 | -2 | 0 | 10 | . | .
Cc1ccnc(SCc2cc(=O)c(OC(=O)c3cc(Cl)ccc3[N+](=O)[O-])co2)n1 | 2 | 14* | 0 | -2 | -1 | -7
O=C1NCC(O)=C1C=Nc1ccccc1 | -2 | 5.2* | 0 | 3 | -2 | -15
CC(=O)Nc1cccc(-c2csc(Nc3ccc(C)cc3)n2)c1 | -6 | 10* | 0 | -71 | 0 | 11
CC1=C(C(=O)Nc2ccccc2Cl)C(c2ccccc2C)NC(=S)N1 (stereo not given) | -16 | 0 | 0 | 4 | . | .
O=C1NC(=S)N/C1=C/c1ccc(-c2ccc(Cl)c([N+](=O)[O-])c2)o1 | 14 | 0 | 1 | -4 | . | .
Nc1ccc2c(c1)S(=O)(=O)c1cc(N)ccc1O2 | 3 | 7.4* | 0 | -59 | 0 | -6
COC(=O)c1ccc(NC(=O)CN2CCN(C(=O)c3ccco3)CC2)cc1 | 2 | -1 | 0 | 24 | . | .
C=CC(Oc1ccc(C=O)cc1)c1ccccc1 (stereo not given) | 10 | -1 | 0 | -43 | . | .
COc1ccc(S(=O)(=O)Nc2ccccc2C(=O)NC(C)C)cc1OC | -2 | 18* | 0 | 0 | 0 | 6
COc1ccc(CNc2ccc3ncc(-c4ccc(OC)cc4)n3n2)cc1 | -14 | 5.5* | 0 | 22 | 0 | -2
CCOC(=O)c1ccc(NC(=O)CNC(=O)c2ccccc2)cc1 | 7 | 15* | 1 | 2 | -2 | -4
CCNC(=S)Nc1ccc(Cl)c(S(=O)(=O)N2CCOCC2)c1 | 12 | 6.6* | 0 | -2 | -1 | -7
CCOC(=O)c1c(N2C(N)=C(C#N)C(c3ccc([N+](=O)[O-])cc3)C3=C2CCCC3=O)sc2c1CCCC2 (stereo not given) | -1 | -1 | 0 | 0 | . | .
CN(C)C(=O)Cn1nc(C(=O)N2CCOCC2)cc1-c1cccs1 | 12 | 1 | 0 | 4 | . | .
COc1cccc(C(=O)N=c2sc3cc(F)ccc3n2C)c1OC | -19 | 6.6* | 0 | 67* | 0 | 10
CC(=O)C1=C(C)N(Cc2ccccc2)C(=O)N[C@H]1c1cccc(F)c1 | 27 | 6.9* | 0 | . | 0 | 8
Cc1sc2nc(C(C)C)n3c(SCC(=O)NNC(=O)C(C)C)nnc3c2c1C | 6 | 7.4* | 0 | 3 | 1 | 8
COc1cc(/C=C(/C#N)C(=O)NCC2CCCO2)ccc1OCc1ccc(C(=O)O)cc1 (stereo not given) | 5 | 2 | 0 | -14 | . | .
CCCCNC(=O)c1cnn2c(C)c(Cc3ccc(F)cc3)c(C)nc12 | -4 | 8.3* | 0 | -3 | 1 | 14
CC(C)N(CCNc1nc(Nc2ccccn2)nc2c1ncn2-c1ccsc1)C(C)C | 1 | -2 | 0 | 28 | . | .
CCCNC(=O)c1cnc(Nc2nccc3ccccc23)s1 | -1 | -1 | 0 | -51 | . | .
CCOCCCNC(=O)CN1CCC(NC(=O)C(C)(C)C)CC1 | 4 | -7 | 0 | 16 | . | .
O=C(C(=O)N1CCN(c2cccc(Cl)c2)CC1)N1CCCCC1 | -13 | 5.3* | 0 | 3 | -1 | 0
COc1ccc(-c2noc(Nc3ccc(Cl)cc3)n2)cc1 | -2 | 8.2* | 0 | -21 | 0 | -1

High-throughput results: PubChem, The Scripps Research Institute Molecular Screening Center
